Assay results from PubChem BioAssay (NCI).
This is part of a sample that, as a whole, favours compounds with a hit. Of some 83,000 tested, about 20% had one in any assay.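 How to read the values: 0–100, growth inhibition (40 = 60% inhibited); 0, no net growth; -100 to 0, cell death (-40 = 40% of starting cells died; -100 = all dead).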 Unmarked numbers belong to inactive results. Activity calls are given as the source filed them. Rule for the calls: active = growth percent below 10; inactive = the rest.

System: MALME-3M melanoma
Assay: NCI-60 one-dose screen, 48 h (100 = growth as untreated, 0 = no growth, -100 = all killed)
Conditions: 10 µM unless noted

| Structure (SMILES) | growth |
| --- | --- |
| CCC1S/C(=N\N=C(/C)c2ccco2)N(c2ccccc2)C1=O (stereo not drawn) | 79.6% |
| C#C[C@H](O)/C=C/CCCCCCC#C[C@H](O)CC[C@@H](O)C#CCCCCCC/C=C/[C@@H](O)C#C | -32.9% (active) |
| O=[N+]([O-])c1cccc2cc(S(=O)(=O)O)ccc12 | 102% |
| Nc1ccc(S(=O)(=O)Nc2cc(I)cc(I)c2)cc1 | 118% |
| O=C(Nc1ccc(-n2cc(-c3ccncc3)c(-c3ccc(O)c(Cl)c3)n2)cc1)Nc1cc(C(F)(F)F)cc(C(F)(F)F)c1 | 92.1% |
| O[C@@H]1CCO[C@H](c2ccc3ccccc3c2)C1 | 96.7% |
| COc1cc(Cn2cc3c(c2)-c2onc(CO)c2CC3)cc(OC)c1OC | 79.7% |
| CN(C)CCS(=O)(=O)Nc1cc(-c2ccc3ncnc(Nc4ccc(F)c(Cl)c4)c3c2)cnc1Cl | -23.2% (active) |
| CCN(CC)c1ccc(C2CC(c3cc(OC)c(OC)c(OC)c3)=NN2)cc1 (stereo not drawn) | 108% |
| CCn1cc(C(=O)O)c(=O)c2cc(F)c(N3CCN(CC(=O)Nc4ccc(C(C)=O)cc4)CC3)cc21 | 105% |
| CCOc1ccc(-n2c(-c3cc(OC)c(OC)c(OC)c3)nnc2-c2ccc(OC)cc2N)cc1 | 79.7% |
| COc1ccc(/C(=C/c2cc(OC)c(OC)c(OC)c2)[N+](=O)[O-])cc1 | -10.8% (active) |
| O=C(Nc1cccc([N+](=O)[O-])c1)Nc1cccc([N+](=O)[O-])c1 | 66.9% |
| COc1ccc(-c2nn(-c3ccc(NC(=O)Nc4cc(C(F)(F)F)cc(C(F)(F)F)c4)cc3)cc2-c2ccncc2)cc1Cl | 11.4% |
| O=c1c2ccccc2sc2c(NCCCNCCO)nc3ccccc3c12 | -55.3% (active) |
| O=C(NNC(=O)c1ccc([N+](=O)[O-])cc1)c1ccc([N+](=O)[O-])cc1 | 112% |
| CCN(CC)C(=O)C1CCN(C(=O)c2ccccc2)CC1 | 102% |
| O=S(=O)(O)c1ccc(F)cc1 | 90.7% |
| Cc1cc(SCc2ccc(Cl)cc2Cl)nc(SCc2ccc(Cl)cc2Cl)n1 | 88.9% |
| CCOC(=O)c1noc2c1CCc1cn(Cc3cc(OC)cc(OC)c3)cc1-2 | 107% |

| Structure (SMILES) | growth |
| --- | --- |
| CC(C)(C)C(=O)Nc1nc2c(s1)CCc1ccn(S(=O)(=O)c3ccccc3)c1-2 | 99.6% |
| CCCCCCCCCCCCCCCCNc1ccccc1 | 114% |
| Cc1nc(N)nc(SCc2ccccc2)c1Br | 92.6% |
| O=S(c1ccccc1)c1ccc2nnnn2n1 (stereo not drawn) | 103% |
| O=C1COc2ccccc2C(=O)N1CCCCN1CCCCC1 | 93.8% |
| O=C(COc1ccc(Cl)cc1Cl)N1N=C(c2ccc(Cl)cc2Cl)CC1(O)c1cc(F)c(Cl)cc1Cl (stereo not drawn) | 129% |
| CC(CCC(=O)O)[C@H]1CCC2C3C(=O)C[C@@H]4CC(=O)CC[C@]4(C)C3CC(=O)[C@@]21C (stereo partly drawn) | 97.5% |
| COc1ccc(-c2nn(-c3ccc(NC(=O)Nc4ccc(Cl)c(C(F)(F)F)c4)cc3)cc2-c2ccncc2)cc1Cl | 2.95% (active) |
| O=C1COc2ccccc2C(=O)N1CCCCNc1ccccc1 | 102% |
| O=C1CCC(c2c(O)cc(O)c3c(=O)c(O)c(-c4ccc(O)c(O)c4)oc23)N1 (stereo not drawn) | 89.6% |
| CCCCCCCCCCCCCCCC(=O)NS(=O)(=O)OC[C@H]1O[C@@H](n2cnc3c(N)ncnc32)[C@H](O)[C@@H]1O | -51.6% (active) |
| CN(CCNCc1ccccn1)CCNCc1ccccn1 | -21.8% (active) |
| CCN(CC)CCNCC(O)Cc1ccc(OC)cc1 (stereo not drawn) | 113% |
| CN1CCN(Cn2nc(-c3cc(Cl)cc(Cl)c3Cl)n(/N=C/c3ccc(Cl)cc3)c2=S)CC1 | 101% |
| Cn1cnc([N+](=O)[O-])c1N1c2ccncc2Sc2ccncc21 | 84% |
| O=C(O)c1cccc2oc(-c3ccccc3O)nc12 | 70.9% |
| Nn1c(CN2CCN(c3cc4c(cc3F)c(=O)c(C(=O)O)cn4C3CC3)CC2)n[nH]c1=S | 94.6% |
| Cc1ccc2nc(-c3ccc(-n4on4-c4ccc(/C=C/c5ccc(-n6on6-c6ccc(-c7nc8ccc(C)cc8s7)cc6)cc5S(=O)(=O)O)c(S(=O)(=O)O)c4)cc3)sc2c1 | 101% |
| CC(C)(C)NCC(O)COc1c(Br)c(Br)c(Br)c2c1OC(C)(C)C2 (stereo not drawn) | -82.8% (active) |

System: MDA-MB-231 breast
Assay: as above
Conditions: 10 µM unless noted

| Structure (SMILES) | growth |
| --- | --- |
| CCC1S/C(=N\N=C(/C)c2ccco2)N(c2ccccc2)C1=O (stereo not drawn) | 118% |
| C#C[C@H](O)/C=C/CCCCCCC#C[C@H](O)CC[C@@H](O)C#CCCCCCC/C=C/[C@@H](O)C#C | 63.1% |
| O=[N+]([O-])c1cccc2cc(S(=O)(=O)O)ccc12 | 105% |
| Nc1ccc(S(=O)(=O)Nc2cc(I)cc(I)c2)cc1 | 102% |
| O=C(Nc1ccc(-n2cc(-c3ccncc3)c(-c3ccc(O)c(Cl)c3)n2)cc1)Nc1cc(C(F)(F)F)cc(C(F)(F)F)c1 | 78.3% |
| O[C@@H]1CCO[C@H](c2ccc3ccccc3c2)C1 | 104% |
| COc1cc(Cn2cc3c(c2)-c2onc(CO)c2CC3)cc(OC)c1OC | 103% |
| CN(C)CCS(=O)(=O)Nc1cc(-c2ccc3ncnc(Nc4ccc(F)c(Cl)c4)c3c2)cnc1Cl | -26.8% (active) |
| CCN(CC)c1ccc(C2CC(c3cc(OC)c(OC)c(OC)c3)=NN2)cc1 (stereo not drawn) | 31.7% |
| CCn1cc(C(=O)O)c(=O)c2cc(F)c(N3CCN(CC(=O)Nc4ccc(C(C)=O)cc4)CC3)cc21 | 100% |
| CCOc1ccc(-n2c(-c3cc(OC)c(OC)c(OC)c3)nnc2-c2ccc(OC)cc2N)cc1 | 82.7% |
| COc1ccc(/C(=C/c2cc(OC)c(OC)c(OC)c2)[N+](=O)[O-])cc1 | 9.98% (active) |
| O=C(Nc1cccc([N+](=O)[O-])c1)Nc1cccc([N+](=O)[O-])c1 | 88.1% |
| COc1ccc(-c2nn(-c3ccc(NC(=O)Nc4cc(C(F)(F)F)cc(C(F)(F)F)c4)cc3)cc2-c2ccncc2)cc1Cl | 8.03% (active) |
| O=c1c2ccccc2sc2c(NCCCNCCO)nc3ccccc3c12 | -10.6% (active) |
| O=C(NNC(=O)c1ccc([N+](=O)[O-])cc1)c1ccc([N+](=O)[O-])cc1 | 117% |
| CCN(CC)C(=O)C1CCN(C(=O)c2ccccc2)CC1 | 105% |
| O=S(=O)(O)c1ccc(F)cc1 | 112% |
| Cc1cc(SCc2ccc(Cl)cc2Cl)nc(SCc2ccc(Cl)cc2Cl)n1 | 101% |
| CCOC(=O)c1noc2c1CCc1cn(Cc3cc(OC)cc(OC)c3)cc1-2 | 117% |

| Structure (SMILES) | growth |
| --- | --- |
| CC(C)(C)C(=O)Nc1nc2c(s1)CCc1ccn(S(=O)(=O)c3ccccc3)c1-2 | 95.8% |
| CCCCCCCCCCCCCCCCNc1ccccc1 | 104% |
| Cc1nc(N)nc(SCc2ccccc2)c1Br | 91.1% |
| O=S(c1ccccc1)c1ccc2nnnn2n1 (stereo not drawn) | 104% |
| O=C1COc2ccccc2C(=O)N1CCCCN1CCCCC1 | 109% |
| O=C(COc1ccc(Cl)cc1Cl)N1N=C(c2ccc(Cl)cc2Cl)CC1(O)c1cc(F)c(Cl)cc1Cl (stereo not drawn) | 136% |
| CC(CCC(=O)O)[C@H]1CCC2C3C(=O)C[C@@H]4CC(=O)CC[C@]4(C)C3CC(=O)[C@@]21C (stereo partly drawn) | 90.7% |
| COc1ccc(-c2nn(-c3ccc(NC(=O)Nc4ccc(Cl)c(C(F)(F)F)c4)cc3)cc2-c2ccncc2)cc1Cl | -52.1% (active) |
| O=C1COc2ccccc2C(=O)N1CCCCNc1ccccc1 | 88.8% |
| O=C1CCC(c2c(O)cc(O)c3c(=O)c(O)c(-c4ccc(O)c(O)c4)oc23)N1 (stereo not drawn) | 118% |
| CCCCCCCCCCCCCCCC(=O)NS(=O)(=O)OC[C@H]1O[C@@H](n2cnc3c(N)ncnc32)[C@H](O)[C@@H]1O | -25.6% (active) |
| CN(CCNCc1ccccn1)CCNCc1ccccn1 | 1.53% (active) |
| CCN(CC)CCNCC(O)Cc1ccc(OC)cc1 (stereo not drawn) | 105% |
| CN1CCN(Cn2nc(-c3cc(Cl)cc(Cl)c3Cl)n(/N=C/c3ccc(Cl)cc3)c2=S)CC1 | 83.8% |
| Cn1cnc([N+](=O)[O-])c1N1c2ccncc2Sc2ccncc21 | 85.1% |
| O=C(O)c1cccc2oc(-c3ccccc3O)nc12 | 51.9% |
| Nn1c(CN2CCN(c3cc4c(cc3F)c(=O)c(C(=O)O)cn4C3CC3)CC2)n[nH]c1=S | 107% |
| Cc1ccc2nc(-c3ccc(-n4on4-c4ccc(/C=C/c5ccc(-n6on6-c6ccc(-c7nc8ccc(C)cc8s7)cc6)cc5S(=O)(=O)O)c(S(=O)(=O)O)c4)cc3)sc2c1 | 133% |
| CC(C)(C)NCC(O)COc1c(Br)c(Br)c(Br)c2c1OC(C)(C)C2 (stereo not drawn) | -65.6% (active) |
